Results taken from PubChem BioAssay AID1159580 (chemical genetic matrix, 2015).
“And” between values parts separate entries of the source, which are not always exact repeats. Equal values may be shown once. The campaign covered roughly 5,500 compounds. About 2,000 (36%) were called active. Not shown: some 18% with an inconclusive outcome. No stated cut-off is given here; in the data, active means normalized growth mostly below about 0.91 (no sharp cut-off); inconclusive means no clear call, values can overlap the other calls; inactive means mostly above about 0.92. The list shows a part of the results.

Assay: chemical genetic growth profiling, strain panel (AID 1159580);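 further: tested at 20 µM; growth read once vehicle control cultures reached saturation at 30 °C; 1 = growth at the plate median or of vehicle wells; lower values mean less growth of the strain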
Conditions: S. cerevisiae deletion strains, growth OD

Measured: normalized growth

O=C(Oc1ccccc1C(=O)O)c1ccccc1O
inactive: locus YAL013W, strain DEP1, hits give low values 0.985 | locus YAL021C, strain ccr4, hits give low values 1 | locus YAL026C, strain drs2, hits give low values 0.982 | locus YAL030W, strain snc1, hits give low values 0.979 | locus YBL061C, strain skt5, hits give low values 0.973 | locus YBR009C, strain hhf1, hits give low values 1.01 | locus YBR021W, strain FUR4, hits give low values 1 | locus YBR023C, strain chs3, hits give low values 1 | locus YBR171W, strain sec66, hits give low values 0.941 | locus YBR229C, strain ROT2, hits give low values 0.955 | locus YBR231C, strain swc5, hits give low values 0.984 | locus YBR279W, strain paf1, hits give low values 1 | locus YCL011C, strain gbp2, hits give low values 0.975 | locus YCL016C, strain dcc1, hits give low values 1 | locus YCL029C, strain bik1, hits give low values 0.985 | locus YCL069W, strain vba3, hits give low values 0.986 | locus YCR088W, strain abp1, hits give low values 0.972 | locus YDL005C, strain med2, hits give low values 0.944 | locus YDL035C, strain GPR1, hits give low values 0.964 | locus YDL040C, strain nat1, hits give low values 0.982 | locus YDL074C, strain BRE1, hits give low values 0.974 | locus YDL101C, strain DUN1, hits give low values 0.98 | locus YDL185W, strain tfp1, hits give low values 0.961 | locus YDL192W, strain arf1, hits give low values 0.977 | locus YDR001C, strain nth1, hits give low values 0.953 | locus YDR069C, strain doa4, hits give low values 0.971 | locus YDR101C, strain arx1, hits give low values 0.944 | locus YDR137W, strain rgp1, hits give low values 0.972 | locus YDR159W, strain sac3, hits give low values 0.978 | locus YDR162C, strain NBP2, hits give low values 0.97 | locus YDR195W, strain ref2 0.897 | locus YDR297W, strain sur2, hits give low values 0.997 | locus YDR318W, strain mcm21, hits give low values 1 | locus YDR334W, strain swr1, hits give low values 0.942 | locus YDR335W, strain msn5, hits give low values 0.975 | locus YDR388W, hits give low values 0.976 | locus YDR392W, strain spt3, hits give low values 1 | locus YDR502C, strain sam2, hits give low values 0.996 | locus YEL003W, strain gim4, hits give low values 0.979 | locus YEL037C, strain rad23, hits give low values 0.965 | locus YEL061C, strain CIN8 (second series), hits give low values 0.978 | locus YEL061C, strain CIN8, hits give low values 0.984 | locus YER015W, strain faa2, hits give low values 0.989 | locus YER016W, strain bim1, hits give low values 1 | locus YER110C, hits give low values 0.983 | locus YER111C, strain swi4, hits give low values 0.95 | locus YER155C, strain BEM2 (second series), hits give low values 0.99 | locus YER155C, strain BEM2, hits give low values 0.997 | locus YER167W, strain BCK2, hits give low values 1 | locus YFR010W, strain ubp6, hits give low values 0.966 | locus YGL078C, strain dbp3, hits give low values 1.01 | locus YGL086W, strain mad1, hits give low values 0.976 | locus YGL167C, strain pmr1, hits give low values 0.937 | locus YGL173C, strain kem1, hits give low values 0.979 | locus YGL227W, strain vid30, hits give low values 0.98 | locus YGL240W, strain doc1, hits give low values 0.985 | locus YGL248W, strain PDE1, hits give low values 0.99 | locus YGL253W, strain hxk2, hits give low values 0.968 | locus YGR135W, strain pre9, hits give low values 1.06 | locus YGR252W, strain gcn5, hits give low values 1.09 | locus YHR013C, strain ard1, hits give low values 0.963 | locus YHR027C, strain rpn1, hits give low values 0.985 | locus YHR030C, strain SLT2, hits give low values 0.977 and 1 | locus YHR079C, strain IRE1 (second series), hits give low values 0.98 | locus YHR079C, strain IRE1, hits give low values 0.987 | locus YHR094C, strain hxt1, hits give low values 0.977 | locus YHR129C, strain ARP1, hits give low values 0.955 | locus YHR142W, strain chs7, hits give low values 0.982 | locus YHR200W, strain rpn10, hits give low values 0.987 | locus YIL066C, strain RNR3, hits give low values 0.971 | locus YIL073C, strain SPO22, hits give low values 1.03 | locus YIL125W, strain kgd1, hits give low values 0.992 | locus YIR030C, strain dcg1, hits give low values 0.992 | locus YJL092W, strain hpr5, hits give low values 0.961 | locus YJL095W, strain BCK1 (second series), hits give low values 0.972 | locus YJL095W, strain BCK1, hits give low values 1.02 and 0.96 | locus YJL115W, strain asf1, hits give low values 0.956 | locus YJL129C, strain trk1, hits give low values 0.955 | locus YJL134W, strain LCB3, hits give low values 0.985 | locus YJL154C, strain vps35, hits give low values 0.933 | locus YJL164C, strain tpk1, hits give low values 1.01 | locus YJL166W, strain qcr8, hits give low values 0.964 | locus YJL168C, strain set2, hits give low values 0.988 | locus YJL187C, strain SWE1 (second series), hits give low values 0.966 | locus YJR043C, strain POL32, hits give low values 0.975 | locus YJR066W, strain TOR1, hits give low values 0.937 | locus YJR075W, strain HOC1, hits give low values 0.978 | locus YKL009W, strain mrt4, hits give low values 0.971 | locus YKL068W, hits give low values 0.978 | locus YKL085W, strain MDH1 (second series), hits give low values 0.998 | locus YKL085W, strain MDH1, hits give low values 0.998 | locus YKL160W, strain elf1, hits give low values 0.969 | locus YKR001C, strain vps1, hits give low values 0.986 | locus YKR026C, strain gcn3, hits give low values 0.923 | locus YKR091W, strain srl3, hits give low values 0.984 | locus YLL001W, strain dnm1, hits give low values 0.944 | locus YLL026W, hits give low values 1 | locus YLL041C, strain sdh2, hits give low values 0.968 | locus YLR027C, strain aat2, hits give low values 0.984 | locus YLR039C, strain RIC1, hits give low values 0.991 | locus YLR058C, strain SHM2, hits give low values 0.971 | locus YLR102C, strain apc9, hits give low values 0.993 | locus YLR113W, strain HOG1, hits give low values 0.906 | locus YLR221C, strain rsa3, hits give low values 1 | locus YLR258W, strain gsy2, hits give low values 0.974 | locus YLR262C, strain YPT6 (second series), hits give low values 0.925 | locus YLR262C, strain YPT6, hits give low values 0.908 | locus YLR268W, strain sec22, hits give low values 0.978 | locus YLR320W, strain mms22, hits give low values 1 | locus YLR330W, strain CHS5, hits give low values 0.988 | locus YLR342W, strain FKS1 (second series), hits give low values 1 | locus YLR342W, strain FKS1, hits give low values 0.979 | locus YLR357W, strain rsc2, hits give low values 0.958 | locus YLR370C, strain arc18, hits give low values 0.986 | locus YLR371W, strain rom2, hits give low values 0.998 | locus YLR384C, strain iki3, hits give low values 0.967 | locus YLR418C, strain cdc73, hits give low values 1.03 | locus YML016C, strain PPZ1, hits give low values 0.987 | locus YML032C, strain rad52, hits give low values 0.976 | locus YML120C, strain ndi1, hits give low values 0.967 | locus YML124C, strain tub3, hits give low values 0.992 | locus YMR058W, strain fet3, hits give low values 0.995 | locus YMR078C, strain ctf18, hits give low values 0.988 | locus YMR125W, strain sto1, hits give low values 0.93 | locus YMR129W, hits give low values 0.968 | locus YMR205C, strain PFK2, hits give low values 0.96 | locus YMR223W, strain ubp8, hits give low values 1.02 | locus YMR231W, strain pep5, hits give low values 0.956 | locus YMR307W, strain GAS1, hits give low values 0.999 | locus YNL067W, strain RPL9B, hits give low values 0.98 | locus YNL071W, strain lat1, hits give low values 0.971 | locus YNL153C, strain GIM3, hits give low values 0.982 | locus YNL183C, strain NPR1, hits give low values 0.921 | locus YNL209W, strain ssb2, hits give low values 0.981 | locus YNL233W, strain BNI4, hits give low values 0.988 | locus YNL248C, strain rpa49, hits give low values 0.997 | locus YNL250W, strain rad50, hits give low values 0.995 | locus YNL271C, strain bni1, hits give low values 0.993 | locus YNL298W, strain CLA4, hits give low values 1.01 | locus YNL307C, strain MCK1, hits give low values 0.986 | locus YNL322C, strain KRE1 (second series), hits give low values 0.963 | locus YNR049C, strain mso1, hits give low values 0.967 | locus YNR052C, strain pop2, hits give low values 0.988 | locus YOL006C, strain TOP1, hits give low values 1.02 | locus YOL012C, strain htz1 0.938 | locus YOL147C, strain pex11, hits give low values 0.993 | locus YOR001W, strain rrp6, hits give low values 0.984 | locus YOR061W, strain CKA2, hits give low values 0.972 | locus YOR069W, strain VPS5, hits give low values 0.986 | locus YOR070C, strain gyp1, hits give low values 0.994 | locus YOR080W, strain dia2, hits give low values 0.963 | locus YOR083W, strain WHI5, hits give low values 0.996 | locus YOR106W, strain vam3, hits give low values 0.958 | locus YOR136W, strain idh2, hits give low values 0.982 | locus YOR144C, strain elg1, hits give low values 0.984 | locus YOR184W, strain ser1, hits give low values 0.986 | locus YOR231W, strain MKK1, hits give low values 0.959 | locus YOR265W, strain rbl2, hits give low values 0.98 | locus YOR270C, strain vph1, hits give low values 0.931 | locus YOR290C, strain snf2, hits give low values 1 | locus YOR316C, strain cot1, hits give low values 0.97 | locus YPL051W, strain arl3, hits give low values 0.993 | locus YPL055C, strain LGE1, hits give low values 0.992 | locus YPL078C, strain atp4, hits give low values 0.962 | locus YPL106C, strain sse1, hits give low values 0.99 | locus YPL240C, strain hsp82, hits give low values 0.982 | locus YPL256C, strain CLN2, hits give low values 0.98 | locus YPR119W, strain clb2, hits give low values 0.985 | locus YPR141C, strain kar3, hits give low values 0.979 | locus YPR163C, strain tif3, hits give low values 0.986 | locus YPR167C, strain met16, hits give low values 0.998 | strain wtn01, hits give low values 1.02
